High-throughput results: PubChem, National Center for Advancing Translational Sciences (NCATS)
SMN2 splice enh: enhancers of SMN2 splice variant expression; Potency, µM (highest dose often 46.1 µM), for the others: at the highest dose activity change, positive = activation, usual class: activators; actives 2.8% (n = 210,000); HEK293 SMN2-luciferase splicing reporter, luminescence, 30-36 h; further: % of control where 0% means no effect; nearly all actives have a fitted effect of over 55% in size
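HEK293 cells carry an SMN2 minigene-luciferase reporter in which exon 7 inclusion puts luciferase in frame. Cells were seeded at 2000 cells/well, attached for 10-12 hours, then exposed to compounds for 30-36 hours at 37C before ONE-Glo luminescence.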
Rab9 prom act: activates the Rab9 promoter; Potency, µM (highest dose often 9.22 µM), for inactives: at the top dose activation, negative = inhibition, hits mostly activators; AID 485297; Huh7 Rab9 promoter-luciferase reporter, luminescence, 24 h; actives 2.8% (n = 320,000); further: % of control where 0% means no effect; nearly all actives have a fitted effect of over 60% in size
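Stable Rab9-luc Huh7, 1500 cells/well, 2 h settle; cmpd in DMSO, 24 h, 37 °C/5% CO2; luciferase reagent 10 min RT; luminescence.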
NPC1 promoter act: activates the NPC1 promoter. Huh7 NPC1 promoter luciferase reporter, 24 h. actives 2.4% (n = 320,000). AID 485313. Potency, µM (top dose mostly 9.22 µM), without a hit: at the top dose activation, hits mostly activators; further: % of control where 0% means no effect; nearly all actives have a fitted effect of over 60% in size
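Stably transfected Huh7 (NPC1 promoter→luciferase), 1500 cells/well in Opti-MEM + 10% FBS, 2 h settle, then compound 24 h at 37 °C. Luminescence after 10 min with Amplite reagent.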
ELG1 genotoxic: inducers of genotoxicity in HEK293T ELG1-luciferase cells | HEK293T ELG1-luciferase reporter, luminescence, 16 h | Potency, µM (titrated, usually from 46 µM), for inactives: top-dose activity change, positive = activation, actives largely listed as activators | actives 1.3% (n = 330,000) | AID 504466; further: % of control where 0% means no effect; nearly all actives have a fitted effect of over 60% in size
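DMSO vehicle served as control against compound-treated ELG1-luciferase HEK293T cells; exposure lasted 16 hr at 37 °C and 5% CO2, followed by ONE-Glo luminescence detection after 30 min.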
FLuc counter: firefly luciferase modulation, counter-screen for miR-21 project. P08659. purified FLuc, Km substrates, luminescence inhibition. Potency, µM (doses to about 57.5 µM), inactives show at the top dose activity change, negative = inhibition, most hits filed as inhibitors. actives 6.9% (n = 360,000);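 further: plate controls were vehicle for no effect and reference inhibitor for full effect; nearly all actives have a fitted effect of over 55% in size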
Target sequence (P08659 whole entry, looked up): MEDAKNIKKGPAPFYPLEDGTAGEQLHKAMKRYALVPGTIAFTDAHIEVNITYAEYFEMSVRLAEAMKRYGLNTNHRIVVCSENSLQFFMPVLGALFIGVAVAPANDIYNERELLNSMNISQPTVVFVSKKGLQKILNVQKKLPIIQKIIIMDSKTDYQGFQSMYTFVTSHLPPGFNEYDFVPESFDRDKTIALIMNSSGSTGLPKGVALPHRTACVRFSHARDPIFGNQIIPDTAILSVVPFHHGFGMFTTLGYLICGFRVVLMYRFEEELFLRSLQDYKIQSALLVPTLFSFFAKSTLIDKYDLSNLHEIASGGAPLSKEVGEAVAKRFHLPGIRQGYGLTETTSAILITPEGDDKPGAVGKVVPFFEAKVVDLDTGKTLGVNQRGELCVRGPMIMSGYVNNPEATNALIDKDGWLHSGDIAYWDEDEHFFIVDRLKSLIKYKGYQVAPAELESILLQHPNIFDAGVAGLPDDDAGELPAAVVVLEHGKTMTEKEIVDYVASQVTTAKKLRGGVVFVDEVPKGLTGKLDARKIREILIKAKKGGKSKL
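Biochemical qHTS of compounds, final roughly 60 µM downward over six points, against 10 nM purified firefly luciferase using Km concentrations of substrates (10 uM D-luciferin, 10 uM ATP) in Tris acetate pH 7.5 buffer; luminescence output.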
The depositor's hits bear a star; ? = inconclusive; . = no result shown; [ ] = remark or other dose. The list is not random: actives were taken first. Their share in the collection is about 7.4%. The call rests on the fitted dose curve; in most records, active means well fitted curve in the direction sought with a large enough effect; inconclusive means small, poorly fitted or top-dose-only effect, or another doubt; inactive means no such curve, though single readings can be large; an effect the other way counts as inactive or inconclusive. Potency means the concentration at half of the fitted maximal effect.

SMILES	SMN2 splice enh	Rab9 prom act	NPC1 promoter act	ELG1 genotoxic	FLuc counter
COc1ccc(/C=N/Nc2cc(C)nc(N3CCOCC3)n2)c(OC)c1	.	0%	0%	6%	2.4µM*
Cc1ccc(C(CC(=O)c2ccco2)SCCO)cc1 (stereo not drawn)	-7%	30%	26%	?	11µM*
CC(C)OC(=O)CSc1nc(N2CCOCC2)c2c(c1C#N)CC(C)(C)OC2	.	-1%	-1%	0%	-1%
O=C(Nc1ccc(Cl)cc1Cl)c1ccc(-c2ccccc2)cc1	-6%	-1%	4%	5%	-5%
C=CCC(C)(O)c1cccc(Br)c1 (stereo not drawn)	0%	.	.	.	.
O=C(O)c1ccc(N=NNc2cccc([N+](=O)[O-])c2)cc1	11µM*	0.63µM*	0.89µM*	?	2.4µM*
Cc1nn(C)cc1S(=O)(=O)Nc1ccc2c(c1)OCCO2	-23%	-1%	-4%	?	?
Cc1ccc2c(CC(=O)Nc3ccc(N4CCN(C)CC4)cc3C)coc2c1	-3%	5%	?	-1%	8.5µM*
O=C(O)CCC(=O)N1CCN(c2ncccc2C(F)(F)F)CC1	.	-1%	-2%	-3%	0%
Cc1cc(=O)c(C(=O)Nc2ccc(N3CCOCC3)cc2N2CCOCC2)nn1-c1ccccc1Cl	.	.	.	0%	.
COC(=O)C1=C(C(=O)OC)[C@@H]2N(Cc3ccccc3)c3ccccc3[C@@]23C[C@@H](C(=O)OC)N=C3N1	5%[9.22 µM]	1%	-3%	7%	-1%
CCOc1ccc(-c2c(C)nn3c(C)c(C(=O)NCc4ccc(Cl)cc4)cnc23)cc1OCC	.	.	.	.	-5%
O=C(COC(=O)/C=C/c1ccccc1[N+](=O)[O-])Nc1ccc(OCc2ccccc2)cc1	13µM*	?	?	?	1%
O=C(/C=C/c1ccco1)Nc1cccc(NC(=O)/C=C/c2ccco2)n1	?	3.2µM*	?	-3%	1.7µM*
CCN(CC)c1ccc(/C=N/Nc2ccccc2)c(O)c1	5%	15%	11%	8%	21µM*
Cn1/c(=N/N=C/c2ccccn2)sc2ccccc21	16µM*	1.1µM*	2.2µM*	?	3.8µM*
CCCCCC(=O)/C=C/[C@H]1[C@H](O)CC(=O)[C@@H]1C/C=C\CCCC(=O)O	11%	.	.	.	.
CCOC(=O)c1ccc(NC(=O)CC(=O)Nc2ccc3nc4n(c(=O)c3c2)CCCCC4)cc1	16%	.	.	.	-15%
CCOc1ccc2nc(N(Cc3cccnc3)C(=O)c3ccc4c(c3)OCCO4)sc2c1	.	.	.	.	13µM*
NC(=O)c1ccccc1N/C=C/C(=O)c1ccc(Cl)cc1Cl	1µM*	0.5µM*	0.79µM*	?	0.19µM*
O=C(Nc1scc(-c2ccc(F)cc2)c1C(=O)O)c1ccco1	?	24%	26%	?	17µM*
COc1ccc(-c2noc(COc3ccccc3OC)n2)cc1OC	12%	3%	13%	?	?
COc1cc2c(cc1OC)C(C)N(C(C)=O)CC2 (stereo not drawn)	0.63µM*	-1%	-1%	?	3%
CSc1ccc(/C=C/c2nc3ccccc3n2S(=O)(=O)c2cccc(Cl)c2)cc1	?	.	.	.	0.076µM*
COc1ccc(O)c(/C=N/N=C2/C(=O)Nc3ccccc32)c1	-4%	1%	-2%	5%	4.8µM*
SMILES	SMN2 splice enh	Rab9 prom act	NPC1 promoter act	ELG1 genotoxic	FLuc counter
O=C(Nc1nnc(-c2ccc3c(c2)OCCO3)o1)C1CCCCC1	?	2.5µM*	3.5µM*	?	?
CN1C2CCCC1CC(NC(=O)c1nn(C)c3ccccc13)C2 (stereo not drawn)	.	4%[46.1 µM]	4%[46.1 µM]	.	.
COc1cc(/C=C2/C(=N)N3C(=NC2=O)SN=C3S(C)(=O)=O)ccc1OS(=O)(=O)c1ccc(C)cc1	.	0%	0%	-1%[9.26 µM]	-19%
CCOC(=O)c1sc(N)c(C(=O)OC)c1C	.	30%	27%	17%	15µM*
CCNc1ccccc1	4%	.	.	.	.
Cc1nc2cc(NC(=O)c3ccc(Cl)cc3)ccc2n1C	.	0.28µM*	0.28µM*	1µM*	4.3µM*
Cc1cccc(NC(=O)N2CCN(Cc3ccc(Cl)cc3)CC2)c1	-42%	5%	3%	-8%	0%
N#Cc1cccc(C#N)c1Oc1ccc(N)cc1	.	0%	-1%	2%	0%
Cc1ccc(C(=O)OCC(=O)NC(=O)c2ccccc2)o1	.	-10%	0%	4%	-1%
CC(=O)Nc1ccc2c(c1)nc1n2CCSC1	-28%	-7%	1%	14%	-15%
Cc1cc(OCc2cc(C(=O)N(C)C3CCOC3)no2)cc(C)c1Cl (stereo not drawn)	.	1.8µM*	3.2µM*	?	6µM*
C[C@@H](C[C@H](N)C(=O)O)C(=O)O	3%[9.22 µM]	.	.	.	.
CCOC(=O)CN1C(=O)C2(OCCCO2)c2cc(Br)ccc21	.	5%	-1%	-1%	9%
COc1ccc(OC(=O)c2cnn(-c3ccccc3)c2C)cc1	?	3.2µM*	3.2µM*	?	4.8µM*
COc1ccc2c(c1)CCc1c(C(=O)N3CCOCC3)noc1-2	13µM*	3.2µM*	4µM*	12µM*	11µM*
COc1cccc(C(=O)Nc2cccc(-c3ccccc3)c2)c1	.	3%	2%	1%	21µM*
Nc1nc(Nc2cccc(Cl)c2)sc1C(=O)c1ccc(F)cc1	.	.	.	.	-10%
Cn1cc(Br)c(C(=O)Nc2ncc(Br)s2)n1	4.5µM*	2.5µM*	3.5µM*	?	-16%
CCC1(c2ccccc2)NC(=O)N(CC(=O)NCCN2C(=O)S/C(=C\c3cccnc3)C2=O)C1=O (stereo not drawn)	.	8%	6%	-20%	0%
